From PubChem BioAssay AID1347076 (National Center for Advancing Translational Sciences (NCATS), 2019)
Hit rate of the full screen: of about 400,000 compounds, about 13,000 (3.2%) were called active. Not shown: some 18% with an inconclusive outcome. The entries come from a sample that favours actives as a whole. Unmarked numbers belong to inactive results. Calls follow the shape of the dose curve; as a rule, active = well fitted cell-killing curve with a large enough effect; inconclusive = small, poorly fitted or top-dose-only effect, or effect the other way; inactive = flat fitted curve, though single readings scatter.

Assay: qHTS assay for MDR1-selective chemotherapeutics: Primary screen using the drug-selected MDR subline cells KB-V1; also: nearly all actives have a fitted effect of over 60% in size
Settings: KB-V1 MDR cells viability, CellTiter-Glo, 72 h; series mostly up to 46.1 µM; activity change, negative = cytotoxicity: at the top concentration
In short: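 Compound-treated KB-V1 multidrug-resistant cells, 72 h, 37 degrees C; viability by CellTiter-Glo. Fitted qHTS curves give the values.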
% is scaled to controls: 0 for no effect and ±100 for the full control effect; potency is read from the fitted curve at half-maximal effect.

SMILES	activity change, negative = cytotoxicity [%]	Potency
Brc1ccc2nc(-c3ccccc3)c(Cc3ccccc3)n2c1	9.06	–
CCOC(=O)c1c(C)[nH]c(C(=O)OCC(=O)N2CCCC2=O)c1C	7.52	–
COc1ccc2c(c1)CCc1c(C(=O)N3CCCC3)noc1-2	-12.9	–
COc1cccc(/C=N/NC(=O)c2cccc([N+](=O)[O-])c2)c1OS(=O)(=O)c1ccc(C)cc1	–	16.4 µM (active)
COc1cc(/C=N/NC(=O)c2ccc(N3CCCC3=O)cc2)ccc1O	-11.4	–
Fc1cccc(Cc2c(-c3cccc(Cl)c3)nc3ccc(Br)cn23)c1	11.4	–
CN(C)c1ccnc2sc(C(=O)c3ccccc3)c(N)c12	12.2	–
O=[N+]([O-])c1c(NCCO)cc(Sc2nc3ccccc3s2)c2nonc12	-3.18	–
CNc1cncc(-c2cccc(C(=O)N3CCOCC3)c2)n1	4.04	–
CC1(C(=O)Nc2ccc3c(c2)OCCO3)CN(S(C)(=O)=O)CC(=O)N1Cc1cccc(F)c1 (configuration not stated)	-10.5	–
CCN(CC)S(=O)(=O)c1ccc(N2CCOCC2)c(NC(=O)C2COc3ccccc3O2)c1 (configuration not stated)	0	–
N#CCCC(C#N)(c1cccnc1)N1CCOCC1 (configuration not stated)	26.1	–
COc1ccc(NC(C)=O)cc1NC(=O)CN1CCN(c2ccc(F)cc2)CC1	0	–
COc1ccc([C@H]2N[C@]3(CCCN(Cc4ccco4)C3=O)[C@H]3C(=O)N(C)C(=O)[C@@H]23)cc1	0	–
CCC1NC(=O)c2cccnc2-n2c1nc1ccc(C)cc1c2=O (configuration not stated)	-15.4	–
CC(C)n1ncc2c(C(=O)NCc3ccccc3CN(C)C)cc(C3CC3)nc21	28.4	–
O=C(O)c1ccccc1Cc1ccc(F)c2ccccc12	10.8	–
CC(Nc1ccc(-c2nc(-c3ccco3)no2)cc1[N+](=O)[O-])c1ccccc1 (configuration not stated)	0	–
Cc1ccc(S(=O)(=O)c2nnn3c2nc(N2CCN(c4ccccc4F)CC2)c2cc(Cl)ccc23)cc1C	0	–
Nc1cc(N2CCCCCC2)c2nonc2c1[N+](=O)[O-]	–	8.2 µM (active)
CCCCn1nnnc1C1(C)CCC(=O)N1Cc1ccc(OC)c(OC)c1 (configuration not stated)	-7.85	–
C=CCn1cc(C(=O)NCc2ccc(Cl)cc2)c(=O)c2cc(S(=O)(=O)N(CC)CC)ccc21	–	18.4 µM (active)
Cc1cccc(NC(=O)Cn2c(=O)n(Cc3ccccc3)c(=O)c3c(C)c(C)sc32)c1	–	5.17 µM (active)
CCOC(=O)C1CCN(C(=O)Nc2ccc(C)c(Cl)c2)CC1	-17.6	–
COCCNC(=O)c1ccc(Cn2c(SCC(=O)NCC3CCCO3)nc3ccc(Br)cc3c2=O)cc1 (configuration not stated)	19.5	–

SMILES	activity change, negative = cytotoxicity [%]	Potency
COc1ccc(S(=O)(=O)Nc2cc3c(C(=O)OC(C)C)c(C)oc3c3ccccc23)cc1	–	5.17 µM (active)
CCOC(=O)c1c(NC(=O)Cn2nc(C(F)(F)F)cc2C)sc2c1CCC2	–	20.6 µM (active)
COc1ccc(-c2cc(NCc3ccc(F)cc3)n3cnnc3n2)cc1	-27.6	–
Cc1ccccc1-c1nc(CS(=O)(=O)CC(=O)Nc2cc(Cl)cc(Cl)c2)c(C)o1	0	–
S=c1[nH]c(=S)c2n[nH]nc2[nH]1	-23.8	–
CCc1ccc(-c2cc(C(=O)NN3CCN(C)CC3)c3ccccc3n2)cc1	9.05	–
Cc1ccccc1C#CC1=CC(=O)CC(C)(C)C1	20.2	–
COc1ccccc1Cc1c(-c2ccc(Cl)cc2)nc2ccc(Cl)cn12	-5.46	–
COc1cccc2c1C(=O)c1c(O)c3c(c(O)c1C2=O)CC(O)(C(C)=NNC(=O)c1ccc(Cl)c(Cl)c1)CC3OC1CC(N)C(O)C(C)O1 (configuration not stated)	–	23.1 µM (active)
COc1ccc(NC(=O)CSc2nc3ncccc3[nH]2)c(OC)c1	-1.22	–
O=C(c1cnn2c1NC(=C1CC1)C=C2C(F)F)N1CCc2ccccc2C1	7.8	–
O=[N+]([O-])c1ccc(S(=O)(=O)N2CCN(c3nc(-c4ccccc4)nc4ccccc34)CC2)cc1	0	–
COc1ccc(CC(N)c2csc(NC(=O)Cc3ccccc3)n2)cc1 (configuration not stated)	2.07	–
Nc1nnc(SCC(=O)Nc2ccc3nc(SCC(=O)Nc4ccccc4)sc3c2)s1	–	23.1 µM (active)
O=C(Nc1ccccc1Br)c1cc(CN2CCCC2)on1	-8.6	–
CSc1ccc(CNC(=O)C2(C)CCCN2C)cc1 (configuration not stated)	-2.64	–
COc1ccccc1N1CCN(C(=O)C2CCN(S(=O)(=O)c3c(C)noc3/C=C/c3ccc(C)cc3)CC2)CC1	0	–
CCCCNS(=O)(=O)CCNCc1ccccc1OC	-3.58	–
COc1ccc(-n2nnnc2SCc2nc(N)nc(N3CCOCC3)n2)cc1	-2.46	–
Nc1ccccc1-c1nc2ccncc2[nH]1	-2.3	–
O=C(NCCc1ccc(Cl)cc1)c1cccc(N2CCCC2=O)c1	-5.68	–
Cn1c(=N)n(CC(O)c2ccccc2)c2ccccc21 (configuration not stated)	0.812	–
CN1CCN(C(=O)CCc2nc(-c3ccc(Cl)cc3)no2)CC1	-19	–
Nc1cccc(-c2cncc(N3CCN(Cc4ccccn4)CC3)n2)c1	6.36	–
CCOC(=O)c1sc(NC(=O)C(CC)Sc2nccn2C)nc1C (configuration not stated)	-18.2	–

SMILES	activity change, negative = cytotoxicity [%]	Potency
CCCCn1nnnc1C(c1cc2ccccc2o1)N(C)Cc1ccc(Cl)c(Cl)c1 (configuration not stated)	-11	–
O=c1[nH]c(N2CCN(Cc3ccc4c(c3)OCO4)CC2)nc2c1CCCC2	0.611	–
N=C1C(c2nc3ccccc3[nH]2)=C(O)CN1NC(=O)c1c[nH]c2ccccc12	11.8	–
O=C1c2ccccc2-c2ccccc2NC1O (configuration not stated)	4.64	–
CCCn1nc(NS(=O)(=O)c2ccccc2)c2cc3cc(C)ccc3nc21	–	14.6 µM (active)
CC1(C(=O)NCc2ccccc2)CSCC(=O)N1CCCN1CCOCC1 (configuration not stated)	-3.51	–
COCCNc1nc(NCc2ccc(NC(C)=O)cc2)c2sccc2n1	23.4	–
O=C(NCCC1CCCCN1S(=O)(=O)c1cccs1)C(=O)Nc1ccc(F)cc1F (configuration not stated)	–	14.6 µM (active)
COc1ccc(N(Cc2ccccc2)S(=O)(=O)c2cccc(C(=O)O)c2)cc1	-6.55	–
O=C(CSc1ccccc1)Nc1cccc(S(=O)(=O)N2CCOCC2)c1	2.32	–
CC(C)(C)OC(=O)N1CCC(c2c(C(=O)N3CCN(c4cccc(Cl)c4)CC3)cnn2-c2cccc(Cl)c2)CC1	-27.3	–
COc1ccc(-c2cc3nc(NCCOc4ccccc4)ccn3n2)cc1	-1.29	–
Fc1ccc(-n2ncc3c(Nc4ccc(Oc5ccccc5)cc4)ncnc32)cc1	0	–
CCOC(=O)c1c(C)oc2nc(C)nc(Nc3ccc(CC)cc3)c12	2.93	–
Cc1nc(NC(=O)CN(C)S(=O)(=O)c2ccc(Cl)cc2)sc1C	–	14.6 µM (active)
Cc1[nH]c2ccc(C(=O)N3CCN(C)CC3)cc2c1C	0.208	–
CCNC(=O)C1CCCN(C(=O)c2cc(F)ccc2C)CC1 (configuration not stated)	-22.9	–
Cc1ccc(OCCC(=O)OCC(=O)N2c3ccccc3NC(=O)C2(C)C)cc1	6.74	–
COC(=O)c1ccccc1NS(=O)(=O)c1ccc2c(c1)CCCN2C(C)=O	6.42	–
O=C(CSc1nccn1Cc1ccc(Cl)cc1)NCc1ccccc1	-3.81	–
CC1(C)OC(=O)C2=C(CC(c3ccccc3)OC2CCc2ccccc2)O1 (configuration not stated)	-13.9	–
NC(=O)C1(N2CCCC2)CCN(Cc2ccccc2)CC1	-12.1	–
Nc1ncnc2c1ncn2[C@@H]1O[C@H](C(=O)N2CCCN(Cc3ccccc3F)CC2)[C@@H](O)[C@H]1O	0.685	–
COc1ccc(Cl)cc1NC(=O)CSc1nc2ccccc2c2nc(-c3ccccc3)nn12	2.49	–
O=C(NCc1ccccc1)C(=O)NCC(c1ccco1)S(=O)(=O)c1ccc(Cl)cc1 (configuration not stated)	-23.4	–

SMILES	activity change, negative = cytotoxicity [%]	Potency
Cc1ccc2nc(NCCCNC(=O)c3cnccn3)c(C#N)cc2c1	0.0278	–
Oc1ccccc1-c1nc2ccc(Cl)cn2c1Nc1ccc2c(c1)OCCO2	0.195	–
Cc1cc2c(C)nc(N/N=C/c3ccccc3)nc2o1	–	23.1 µM (active)
CC(=O)c1ccc(NC(=O)c2nc(-c3ccc(C)cc3)n3c2CCCCC3)cc1	–	20.6 µM (active)
CC(=O)Nc1cccc(C(=O)OCC(=O)Nc2nnc(-c3ccccc3)o2)c1	29	–
CN(CC(=O)Nc1ccc(F)cc1)CC(=O)Nc1ccc(Cl)c(S(=O)(=O)N2CCOCC2)c1	16.4	–
Cc1cc(OCCCC(=O)Nc2cc(S(=O)(=O)N3CCOCC3)ccc2N2CCOCC2)ccc1Cl	–	13 µM (active)
C[C@@H]1CN([C@H](C)CO)S(=O)(=O)c2ccc(C#CC3CCCCC3)cc2O[C@H]1CN(C)C(=O)Cc1ccncc1	0	–
CCCc1nc2ccccc2c(=O)n1NC(=O)c1c(O)c2ccccc2[nH]c1=O	–	7.31 µM (active)
O=C(C1CCC1)N1CCN(c2ccccc2)CC1	3.49	–
COc1ccc(Cn2c(C)c(C)c(C#N)c2NC(=O)Nc2ccc(F)cc2)cc1	18	–
CC1Cc2[nH][nH]c(=O)c2C(C2CCCC2)O1 (configuration not stated)	24.7	–
O=C(CN1C(=O)NC(Cc2ccccc2)(Cc2ccccc2)C1=O)NCC1CCCCC1	–	20.6 µM (active)
COc1ccc2oc(-c3ccc(C)c(NC(=O)c4sc5ccccc5c4Cl)c3)nc2c1	11.6	–
COc1ccc(C(=O)N(C)Cc2ccc(OC)c(OC)c2OC)cc1S(=O)(=O)N1CCOCC1	-7.85	–
CCOC(=O)N1CCN(C(=O)CN(c2ccc(C)c(C)c2)S(=O)(=O)c2ccccc2)CC1	–	1.16 µM (active)
Cc1ccc(F)cc1NC(=O)CCSc1nc(-c2ccco2)cc(C(F)(F)F)n1	-19.2	–
Cc1ccc(C)c2sc(NC(=O)c3ccc(S(=O)(=O)N4CCCC4)cc3)nc12	8.13	–
CCOC(=O)C1(C)CCCN(C(=O)c2ccc(N(C)C)cc2)C1 (configuration not stated)	3.14	–
COc1ccc(CSc2nc(N3CCOCC3)c3c(c2C#N)CC(C)(C)OC3)cc1	-7.53	–
CC1(C)CN(CCc2ccccc2)C(=O)[C@H]1CC(=O)Nc1ccc(Br)cc1	-1.58	–
CCn1c(/C=C/c2ccc([N+](=O)[O-])o2)nc2ccccc2c1=O	–	5.17 µM (active)
